From PubChem
Nrf2 activator = Nrf2 pathway activation; Potency, µM (doses to about 46.1 µM), for the others: top-dose activation, most hits filed as activators; hit rate 0.31% among 410,000; AREc32 ARE-luciferase reporter (MCF7-derived line), luminescence, 24 h; further: % of control where 0% means no effect; nearly all actives have a fitted effect of over 65% in size
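Reporter line AREc32 (ARE-Fluc), seeded overnight in OPTI-MEM with 5% FBS; compound pin-transferred, 24 hr at 37 deg C, 5% CO2; luminescent read-out.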
A549 viability = kills or reduces viability of A549 cells in Nrf2 counter-screen | A549 ARE-Fluc cells, CellTiter-Fluor viability, 18-24 h | Potency, µM (titrated, usually from 46 µM), inactives show at the top dose activity change, negative = cytotoxicity, most hits filed as inhibitors | hit rate 0.16% among 390,000; further: on the % scale 0 is the no-effect control and ±100 the full control effect
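A549 ARE_Fluc cells in 5% FBS OPTI-MEM were exposed to compounds in concentration-response for 18-24 h at 37 deg C. Viability was read by CellTiter-Fluor fluorescence (Ex 405/Em 525) after 30 min, before the luciferase read.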
IDH1 R132H inh = inhibitors of human mutant IDH1 R132H. hit rate 0.093% among 390,000. Potency, µM (top dose mostly 76.6 µM), without a hit: top-dose activity change, negative = inhibition, most hits filed as inhibitors. IDH1-R132H enzyme, NADPH consumption, diaphorase/resazurin fluorescence; further: on the % scale 0 is the no-effect control and ±100 the full control effect; nearly all actives have a fitted effect of over 65% in size
Target sequence (O75874 whole entry R132H, stated change not applied): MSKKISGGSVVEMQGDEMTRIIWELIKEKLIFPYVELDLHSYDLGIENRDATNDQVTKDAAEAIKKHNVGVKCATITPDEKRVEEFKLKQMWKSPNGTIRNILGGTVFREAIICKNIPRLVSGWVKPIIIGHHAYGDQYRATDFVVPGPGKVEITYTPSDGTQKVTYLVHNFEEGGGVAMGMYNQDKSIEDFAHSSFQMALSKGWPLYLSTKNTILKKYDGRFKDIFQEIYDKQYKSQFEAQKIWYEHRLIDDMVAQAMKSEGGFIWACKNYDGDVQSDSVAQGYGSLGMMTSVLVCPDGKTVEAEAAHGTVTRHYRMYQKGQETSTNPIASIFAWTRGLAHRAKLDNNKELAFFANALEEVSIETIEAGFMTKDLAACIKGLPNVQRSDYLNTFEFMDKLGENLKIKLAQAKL
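IDH1-R132H (0.5 ug/mL dispensed) in pH 7.5 Tris buffer was preincubated 30 min with compound, then given a substrate mix of 0.016 mM NADPH and 2 mM alpha-KG for 80 min at room temperature; remaining NADPH was read by diaphorase/resazurin fluorescence.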
ELG1 repair inh = blocks ELG1-dependent DNA repair in HEK293T cells; HEK293T ELG1-luciferase reporter, luminescence, 16 h; DNA damage induced by 5-fluorouridine; Potency, µM (top dose mostly 46.1 µM), inactives show at the highest dose activity change, negative = inhibition, hits mostly inhibitors; hit rate 2.3% among 330,000; further: on the % scale 0 is the no-effect control and ±100 the full control effect; nearly all actives have a fitted effect of over 55% in size
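DMSO vehicle served as the neutral condition. Each well held 2,000 cells given 5-fluorouridine plus compound; after 16 hr at 37 °C/5% CO2, ONE-Glo was added and luciferase measured 30 min later.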
Nrf2 block = inhibitors of Nrf2 signaling. A549 ARE-Fluc reporter, luciferase luminescence, 18-24 h. Potency, µM (highest dose often 46 µM), for the others: at the highest dose activity change, negative = inhibition, hits mostly inhibitors. hit rate 2.1% among 360,000. AID 504444; further: on the % scale 0 is the no-effect control and ±100 the full control effect; nearly all actives have a fitted effect of over 60% in size
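Cells were seeded and rested 2 h, then exposed to compounds for 18-24 h. CellTiter-Fluor was read first as a viability measure. BugLite was added 15 min before the final luminescent read of ARE-luciferase activity in A549 cells.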
Active calls of the source: *; ? = inconclusive; nt = no result shown; ! = not confirmed by another sample; [ ] = remark or other dose. Only some compounds are listed: those with a hit (about 3.8% of all), similar ones and a draw of the others. The call rests on the fitted dose curve; in most records, active means well fitted curve in the direction sought with a large enough effect; inconclusive means small, poorly fitted or top-dose-only effect, or another doubt; inactive means no such curve, though single readings can be large; an effect the other way counts as inactive or inconclusive. Potency means the concentration at half of the fitted maximal effect.

SMILES	Nrf2 activator	A549 viability	IDH1 R132H inh	ELG1 repair inh	Nrf2 block
Cc1ccc(C(=O)OCC(=O)Nc2sccc2C(N)=O)cc1NC(=O)c1ccco1	3%	-8%	1%	8.2µM*	?
O=C(CCc1ccccc1)NNC(=S)NC(=O)c1ccc(Cl)cc1	2%	-24%	-9%	1%	21µM*
Brc1cccc(-c2nc3c4ccccc4ccn3c2Cc2ccsc2)c1	11µM*	nt	nt	nt	nt
O=C(Nc1ccc(N2CCN(C(=O)c3ccc(Cl)cc3)CC2)cc1)c1ccc([N+](=O)[O-])o1	6.3µM*	?	4%	?	21µM*
O=[N+]([O-])c1ccccc1/C=C/C=N/n1c(-c2ccco2)n[nH]c1=S	10µM*	-4%	3%	13%	7%
O=C(c1ccccc1)N(C(=O)c1ccccc1)c1ncnc2c1C(c1ccccc1)c1c(ccc3ccccc13)O2 (stereo not given)	3%	?	nt	-12%	2.9µM*!
CCOC(=O)C1=C(c2ccccc2)NC(SCC(=O)Nc2ccc(C)cc2)=C(C#N)C1c1ccco1 (stereo not given)	0%	-17%[1.84 µM]	2%	nt	21µM*
CSc1ccc(C(O)c2ncc(-c3ccccc3F)[nH]2)cc1 (stereo not given)	6%	nt	nt	nt	nt
N#Cc1nc(N)nc(N2CCCCC2)n1	nt	1%	nt	nt	18µM*
O=C(CCl)NC(=O)NC12CC3CC(CC(C3)C1)C2	1%[9.22 µM]	1%	-5%	16µM*	4%
CN1CCN(c2nc3c(c(=O)[nH]c(=O)n3C)n2Cc2ccccc2)CC1	0%	-5%	3%	11%	-4%
COc1ccc(N2CCN(C(=O)CSc3nnc4n3C(C)(C)Cc3ccccc3-4)CC2)cc1	0%	-7%	4%	21µM*	?
CSc1ncc(C(=O)NCc2ccc(Cl)cc2)c(C(F)(F)F)n1	-1%	10%	-2%	nt	?
Cc1ccccc1OCCn1cc(/C(N)=N/O)c2ccccc21	3%	-23%	7%	?	23µM*
COc1ccc(C2CC(c3ccccc3)Oc3cc(C)cc(C)c32)cc1 (stereo not given)	nt	23%	nt	nt	15%
Cc1cc(C)c(-c2csc(NC(=O)C3=NN(c4ccccc4)C(=O)CC3)n2)c(C)c1	7%	-12%	10%	?	?
Cc1csc(NC(=O)c2ccc(Cn3nc(C)c(Br)c3C)o2)n1	1%	-16%	-5%	9.2µM*	18µM*
COc1ccccc1Nc1nn2c(=O)c3ccc(C(=O)NCCCOC(C)C)cc3nc2s1	-1%	-6%	-3%	nt	-19%
COc1cc2c(cc1OC)CN(c1ccc3ccccc3n1)CC2	2%	2%	-10%	?	-23%
CCOc1cccc(/C=N/Nc2nc(N3CCCC3)nc(N3CCCC3)n2)c1O	-1%	16%	4%	?	28%
CCC(C(=O)NCCc1ccc(Cl)cc1)n1ccc2cc(S(=O)(=O)N3CCCCC3)ccc21 (stereo not given)	4%	-9%	-3%	nt	?
CCOc1cc(C2Nc3ccccc3C(=O)N2Cc2ccco2)ccc1OCc1ccccc1Cl (stereo not given)	nt	0%	nt	nt	?
CCc1ccc(CNC(=O)c2nn(C)c3c2CS(=O)(=O)c2ccccc2-3)cc1	-1%	1%	-11%	?	-28%
CC(C)(C)c1ccc(C(=O)N2CCC(C(=O)NC3CCCCCC3)CC2)cc1	0%	-4%	1%	?	?
COc1ccc(OC)c(NC(=O)CCn2c(=S)[nH]c3ccccc3c2=O)c1	0%	0%	10%	10%	8%
SMILES	Nrf2 activator	A549 viability	IDH1 R132H inh	ELG1 repair inh	Nrf2 block
O=C1C(=Cc2cccs2)Oc2ccccc21	11µM*	0%	3%	nt	-13%
Cn1nc(CC(=O)Nc2cccc3ncccc23)c2ccccc2c1=O	4%	-15%	7%	7.3µM*	?
Cc1ccc(S(=O)(=O)c2nnn3c2nc(NCc2ccccc2)c2sccc23)cc1	0%	-1%	-6%	nt	-5%
O=C(NC1CCCC1)c1cc(-c2ccccc2O)on1	5%	0%	-4%	?	6%
Cc1ccc(NC(=O)c2ccc(CNS(=O)(=O)c3ccc4c(c3)C(C)(C)C(=O)N4C)cc2)cc1F	0%	-19%	12%	nt	23µM*
CCC(=O)N(C1=C(NC)C(=O)c2ccccc2C1=O)C(C)C	-4%	?	-2%	?	16µM*
Cc1nc(SCc2nc3ccc(F)cc3[nH]2)c2oc3ccccc3c2n1	6%	-10%	nt	?	-26%
CC(C)N1C/C(=C/c2cccnc2)C(=O)/C(=C/c2cccnc2)C1	?	0%	1%	?	5%
COc1ccc(-[n+]2c(C)cc(/C=C3\Sc4ccccc4N3C)cc2C)cc1	-2%	9.2µM*	22%	18µM*	0.23µM*
Cn1c(=O)c2[nH]c(Cc3cccc4ccccc34)nc2n(C)c1=O	3%	-8%	1%	nt	21µM*
CCOc1ccccc1CNC(=O)c1ccc(NC(=O)N2CCSc3ncccc32)cc1	1%	2%	3%	nt	18µM*
S=C1NC(c2ccccc2)=CC(c2ccccc2)N1 (stereo not given)	3%	3%	0%	-11%	-10%
O=C(c1cc(-c2ccncc2)nc2ccccc12)N1CCN(c2ccccn2)CC1	0%	?	6%	?	1%
Cc1ccc(C(=O)NCC(=O)OCC(=O)c2cccc3ccccc23)cc1	nt	15%	nt	nt	3%
COc1ccc(C=O)cc1OS(=O)(=O)c1ccc(NC(C)=O)cc1	0%	10%	17%	?	10%
COc1ccc(NC(=O)c2cc3c(-c4ccc(OC)c(OC)c4)nn(C)c3s2)cc1OC	21%	-29%	6%	1.6µM*	12µM*
O=C1COc2ccc(C(=O)COC(=O)/C=C/c3ccco3)cc2N1	2.2µM*	-6%	3%	-1%	4%
Cc1ccc(-c2cn(-c3ccc(SC(F)F)cc3)c3[n+]2CCC3)cc1	0%	0%	9%	?	?
O=C(Nc1ccccc1C(=O)Nc1nnc(C(F)(F)F)s1)c1ccccc1Cl	2%	16µM*	18%	5.2µM*	6.5µM*
C=C(C)COc1ccc(-c2n[nH]c(C)c2-c2ccc(OC)c(OC)c2)c(O)c1	3%	-13%	-3%	21µM*	?
Cc1ccc(OCc2cc(C(=O)NC3CCc4ccccc43)no2)cn1 (stereo not given)	-1%	1%	-10%	-1%	13µM*
Cc1ccc(C)c(S(=O)(=O)N2CCN(C(=O)c3ccc(OCc4c(C)noc4C)cc3)CC2)c1	4%	-3%	9%	16µM*	?
COc1cc(OC)c(N(C)C(=O)Cn2ncc3c(=O)oc4ccccc4c32)cc1Cl	0%	9%	-8%	nt	1%
CC1CCc2c(sc3ncnc(SCC(=O)N(C)C4CCS(=O)(=O)C4)c23)C1 (stereo not given)	0%	-4%	12%	?	16µM*
